# Data published in ChEMBL document CHEMBL3988442, “University of Dundee, Small-Polar-MMV Screening Library” (2021).
# Hit rate of the full screen: of about 48,000 compounds, about 13,000 (27%) showed an effect of 50% or more. The list shows a part of the results.
# Tested on: Wolbachia pipientis
# Assay: Anti-Wolbachia Cell-Based Screen
# Type: functional
# Design: scale not given: in the data most compounds retested in dose-response had high values
# Settings: 5 µM
row,Compound,Percent Effect [%]
1,Cn1cc(CNCCOc2ccc(F)c(F)c2)c(-c2cccnc2)n1,7.876
2,O=C(Nc1ccccc1N1CCOC1=O)N1CCSCC1,-8.317
3,CC(C)(C)n1nc(C2CC2)cc1C(=O)NCC1(C(N)=O)CCOCC1,3.596
4,Cc1cc(-c2nn(C)c(Cl)c2CN2CCOC(C(=O)O)C2)no1 (stereo not given),-7.215
5,CNC(=O)c1ccnc(N2CCCC(COc3cccc(C)c3)C2)c1 (stereo not given),-58.5
6,O=C(NCCNc1cc(N2CCCC2)cnn1)Nc1ccccc1F,106.6
7,CCCC(=O)N1CCC(c2nc(O)c3c(n2)CCN(C2CCCC2)C3)C1 (stereo not given),91.38
8,CCc1csc(C2CCCN(C(=O)c3ccc(=O)n(CC)n3)C2)n1 (stereo not given),101.1
9,O=C(Nc1ccc(Cl)cn1)C1CCN(CCc2ccccn2)CC1,5.331
10,Cc1ccc(-c2nc(CC(=O)NCC(C)N3CCOCC3)cs2)o1 (stereo not given),-1.179
11,COc1ccc(S(=O)(=O)NC(=O)COC2CCCC2)cc1,110.1
12,O=C(CC1=CCCCC1)Nc1ccc(CN2C(=O)CCC2=O)cc1,-15.48
13,CN(C)C(=O)NC1COC2(CCN(Cc3ccc(N(C)C)cc3)CC2)C1 (stereo not given),6.702
14,CC(C(=O)NCc1ccnc(OCC(F)(F)F)c1)n1cncn1 (stereo not given),8.582
15,CCC1=N[C@@]2(CC[C@@H]3CN(CC(=O)N(C)C)C[C@@H]32)C(=O)N1CC1CC1.O=C(O)C(F)(F)F,-4.089
16,COc1ccc2cc(C3CN(C(=O)CN4CCCC4)CCO3)ccc2c1 (stereo not given),0.8606
17,O=c1cc(-c2ccncc2)nc(-c2ccc(CN3CC[C@H](O)C3)cc2)[nH]1,9.166
18,CCC1CN(C(=O)c2ccc(O)cn2)CCC(=O)N1Cc1ccccc1 (stereo not given),-29.96
19,CCOc1ccc(NC(=O)N2CCOC(C(N)=O)C2)cc1Cl (stereo not given),142.8
20,COCC1CN(Cc2ccncc2)Cc2nnn(CC3CC3)c21.O=C(O)C(F)(F)F.O=C(O)C(F)(F)F (stereo not given),-5.053
21,COCCn1cc(NC(=O)N(CCC(N)=O)Cc2ccccc2)cn1,-7.009
22,Cc1c(C(C)NCC2CCCC2)cnn1-c1ccc(F)cc1F (stereo not given),0.5195
23,COc1ccc2c(c1)c(-c1nc(N(C)C)ncc1CN)cn2C,69.63
24,NCCO[C@H]1C[C@@H](O)C12CCN(Cc1c(F)cccc1F)CC2,-12.61
25,CN(Cc1csc(-c2cccs2)n1)Cc1cccnc1N,16.69

row,Compound,Percent Effect [%]
1,CN(C)CCNC(=O)c1sc2ccccc2c1C1CCC(CN)CC1.Cl (stereo not given),88.67
2,Cc1ccc(NCCCNC(=O)NCC2CCS(=O)(=O)C2)nc1 (stereo not given),4.563
3,CCc1cnc(N2C[C@H]3CCCC(N(C)Cc4ccccn4)[C@H]3C2)nc1 (stereo not given in full),-24.97
4,CN(C)CCNC(=O)c1ccccc1NC(=O)c1cc(Cl)ccc1Cl,115.7
5,CCSc1ccccc1C(=O)NCCN1CCC(c2cccs2)CC1,153.4
6,COc1ccccc1C(=O)N1CC(=O)N(Cc2ccco2)CC(O)C1 (stereo not given),85.9
7,CC(Cn1cccn1)NC(=O)N1CCC(NS(C)(=O)=O)CC1 (stereo not given),10.97
8,CC(C)Cc1ncc2c(n1)CN(C(=O)Cn1c(=O)oc3ccccc31)C2,-4.555
9,O=C(NCCCn1cncn1)c1ccc(-c2ccccc2)[nH]c1=O,-1.732
10,OC(COCc1ccco1)CSc1nnc2ccccn12 (stereo not given),-3.086
11,COc1ccc(S(=O)(=O)N2Cc3c(CN(C)C)nn(C)c3C2)cc1.O=C(O)C(F)(F)F,-0.8573
12,CC1=C[C@@H](CN2CCC(O)CC2)[C@H](C(C)C)C[C@H]1Cc1nnc(C)o1,4.973
13,CCn1c(C2CCN(C(=O)c3cc(Cl)no3)CC2)nn(C)c1=O,81.76
14,CCn1ncnc1C(C)Nc1cc(C2CC2)ncn1 (stereo not given),83.57
15,CCn1c(CN(C)C(=O)c2ccc(O)nc2)nc2ccccc21,-29.68
16,Cc1nn2c(NCC(=O)NC3CC3)cc(-c3ccccc3)nc2c1C,7.066
17,Cc1cc(CN2CCC(c3ccnn3CCO)CC2)no1,-5.622
18,O=C(c1cc[nH]c(=O)c1)N1CCn2c(nnc2-c2ccccc2)C1,1.591
19,COCc1nc(C(=O)N2CCCC(n3ccnc3C)C2)cs1 (stereo not given),95.68
20,O=C(NCCCOc1cccnc1)c1cn(Cc2ccccc2F)nn1,-6.028
21,Cc1nc(C)n(CC2CCCN2Cc2nc(N)c3ccccc3n2)n1 (stereo not given),4.973
22,CCC(C#N)NC(=O)CCNC(=O)C(C)(C)C (stereo not given),-9.888
23,OC(CN1CC(n2cccn2)C1)c1ccc2c(c1)OCCO2 (stereo not given),-60.78
24,Nc1cc(C(=O)N2C[C@H]3CC[C@@H]2CN(Cc2cccnc2)C3)ccn1,-14.93
25,CCC1(CO)CCCN(C(=O)c2cc(COc3cccc(F)c3)[nH]n2)C1 (stereo not given),87.47

row,Compound,Percent Effect [%]
1,CC(=O)N(CCc1ccccc1)CC(=O)Nc1ccccc1C#N,-7.598
2,Cc1nc(N2CCOCC2)nc2c1CCN(Cc1nccn1C)CC2.O=C(O)C(F)(F)F,110.5
3,Cc1ccc2cccc(C(=O)N3CCN(c4cccnn4)CC3)c2n1,-2.333
4,CSCC(=O)N1CCCC(n2ccnc2C(C)C)C1 (stereo not given),-4.829
5,CNC(=O)C(c1cccc(Cl)c1)C(C)C (stereo not given),-9.115
6,CCC[C@H]1CN(S(=O)(=O)c2cc(C)ccc2F)C[C@@H]1N,-6.271
7,Cc1ccc(CSc2nc(N)cc(NCCC(N)=O)n2)cc1,-9.969
8,CCn1cnnc1CNC(=O)NC(C)C(C)C (stereo not given),-4.455
9,Cc1ccc(C2CCCCCN2CCNS(C)(=O)=O)o1 (stereo not given),-18.53
10,CCc1n[nH]c(C2CN(C(=O)c3cnc[nH]3)CCO2)n1 (stereo not given),-7.128
11,CC1CCN(C(=O)[C@H]2CC[C@@H]3[C@@H](CCN3Cc3nccs3)O2)CC1.O=C(O)C(F)(F)F,83.2
12,Cc1cc(CN(C)C(=O)NC(C)c2nncn2C)no1 (stereo not given),1.763
13,Cc1csc(CCCNC(=O)[C@H]2CNC[C@@H](C(=O)N3CCCC3)C2)n1,5.026
14,Cc1nn(C)c(Cl)c1C1CCCN1C(=O)c1ccnn1C (stereo not given),108
15,COCCc1noc(CNC2CCSC2)n1 (stereo not given),7.087
16,CN(Cc1cccnc1N)Cc1cccc2ncccc12,108.3
17,CN(C)C(=O)c1cc2c(nc1NCC1CC1)CCN(CC1CC1)CC2,87.77
18,CC(O)CN1CCN(Cc2coc(-c3ccccc3)n2)CC1 (stereo not given),-18.93
19,CC(C)c1cc(N2CC[C@H](F)C2)n2nccc2n1,-1.052
20,CC(NC(=O)NCC1(c2ccc(F)cc2)CC1)c1nncn1C (stereo not given),98.23
21,Cc1ccc([C@@H]2CN(S(=O)(=O)c3ccccc3)C[C@H]2N(C)C)cc1,-8.566
22,FC(F)(F)c1ccc(-n2ccnc2-c2cc3n(n2)CCNC3)cn1,0.08182
23,COCCOc1ccc(S(=O)(=O)Nc2cccnc2O)cc1C,-11.72
24,Cc1nnc(SCCC(=O)N(C)Cc2ccc(F)cc2Cl)[nH]1,5.698
25,Cc1nc(Cn2cnc3c(c(Br)nn3C)c2=O)cs1,-1.874

row,Compound,Percent Effect [%]
1,CCC1CN(C(=O)c2ncccc2O)CCC(=O)N1Cc1ccccc1 (stereo not given),-8.07
2,CC(C)Cn1cncc1CNC1CCCNC1 (stereo not given),2.5
3,Cc1cc(NC(=O)NCc2cccnc2OC(C)C)n(C)n1,8.95
4,COc1ccc(Oc2nccnc2C2CCN(C(C)=O)CC2)cc1,88.85
5,CC(=O)Nc1ccc(CNCc2cccnc2N(C)C)cc1,96.06
6,CNc1cncc(C2CCCN2C(=O)Cn2c(=O)oc3ccccc32)n1 (stereo not given),88.17
7,O=S(=O)(NCc1cccnc1OC1CCCC1)N1CCCCC1,6.628
8,Cc1nc(C2CCCN(C(=O)COCc3ccccc3Cl)C2)no1 (stereo not given),-13.21
9,Cc1cc(CN(C)C(=O)NCc2ccnc(SC(C)(C)C)c2)no1,-6.174
10,COC(=O)CN1CC(c2nc(Cc3ccccc3)no2)C1.O=C(O)C(=O)O,-2.345
11,Cc1c(I)cccc1C(=O)NCc1nnc[nH]1,-11.57
12,CC(=O)NCC(=O)N1Cc2ccnn2CC(COCCN(C)C)C1 (stereo not given),-1.622
13,CC(C)C1CN(Cc2cnc(N(C)C)nc2)CCCN1CC1CC1 (stereo not given),-7.489
14,Cc1ccc(-c2nc(CN3CCCC3Cn3cc(C)cn3)no2)cc1 (stereo not given),3.147
15,CC(C)CC(=O)N1CC(=O)c2sc(NC3CCCCC3)nc2C1,104.9
16,Cc1ccc(CN2CCOC3(COCCN(C(C)C)C3)C2)o1.O=C(O)C(F)(F)F.O=C(O)C(F)(F)F (stereo not given),-26.11
17,COc1ccccc1CNC(Cn1cncn1)c1ccccc1 (stereo not given),-4.346
18,Cn1c2c(c(=O)n1C)CN(C(=O)c1ccco1)CCC2,0.5105
19,COc1ccc(C(C)N(C)Cc2c(C(C)C)[nH]c3ncccc23)cc1 (stereo not given),47.71
20,CC(Nc1cccc(CN2CCOC2=O)c1)C(=O)N1CCNC1=O (stereo not given),-9.338
21,O=C(c1ccc(C2CCCO2)s1)N1CCS(=O)(=O)CC1 (stereo not given),-17.24
22,CC(NC(=O)c1cccs1)C(=O)NCc1cccnc1N1CCCCC1 (stereo not given),-0.6319
23,CNC(=O)C1CCCN(C(=O)OC)C1 (stereo not given),-23.89
24,Cc1nn(C)c(N(C)C)c1CNCCNS(C)(=O)=O,-8.307
25,COC(=O)CCCN(C)C(=O)c1cc(F)cc2[nH]cnc12,-15.15
